Compound activity deposited in PubChem BioAssay by National Center for Advancing Translational Sciences (NCATS).
In the library only some 10% were active in any assay of this set; here they are far more common.
HEK cytotox: HEK 293 cell cytotoxicity; Potency, µM (top dose mostly 115 µM), actives largely listed as inhibitors; AID 1345083; 94,000 tested, 6.6% active; HEK 293 viability, ATP luminescence (CellTiter-Glo), 48-72 h; also: nearly all actives have a fitted effect of over 60% in size
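Cytotoxicity was scored by loss of ATP-coupled luminescence (CellTiter-Glo) in HEK 293 cells. Compound treatment ran 48 or 72 hr at 37 degree Celsius, 5% CO2, 95% humidity.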
3T3 cytotox: NIH 3T3 cell cytotoxicity; AID 1345082; Potency, µM (doses to about 96.7 µM), actives largely listed as inhibitors; 94,000 tested, 4.3% active; NIH 3T3 viability, CellTiter-Glo ATP luminescence, 48-72 h; also: nearly all actives have a fitted effect of over 55% in size
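First NIH 3T3 cells are plated at 400 cells/well; next compound is pinned in; then plates incubate 48 or 72 hr at 37 °C; finally CellTiter-Glo is added and luminescence read after 10 min.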
GPT2 inh: blocks human glutamate pyruvate transaminase 2; 100,000 tested, 0.25% active; Recombinant GPT2, coupled pyruvate oxidase/HRP Amplex Red fluorescence; Potency, µM (highest dose often 57.7 µM), most hits filed as inhibitors; Q8TD30; also: nearly all actives have a fitted effect of over 60% in size
Target sequence (Q8TD30 whole entry, looked up): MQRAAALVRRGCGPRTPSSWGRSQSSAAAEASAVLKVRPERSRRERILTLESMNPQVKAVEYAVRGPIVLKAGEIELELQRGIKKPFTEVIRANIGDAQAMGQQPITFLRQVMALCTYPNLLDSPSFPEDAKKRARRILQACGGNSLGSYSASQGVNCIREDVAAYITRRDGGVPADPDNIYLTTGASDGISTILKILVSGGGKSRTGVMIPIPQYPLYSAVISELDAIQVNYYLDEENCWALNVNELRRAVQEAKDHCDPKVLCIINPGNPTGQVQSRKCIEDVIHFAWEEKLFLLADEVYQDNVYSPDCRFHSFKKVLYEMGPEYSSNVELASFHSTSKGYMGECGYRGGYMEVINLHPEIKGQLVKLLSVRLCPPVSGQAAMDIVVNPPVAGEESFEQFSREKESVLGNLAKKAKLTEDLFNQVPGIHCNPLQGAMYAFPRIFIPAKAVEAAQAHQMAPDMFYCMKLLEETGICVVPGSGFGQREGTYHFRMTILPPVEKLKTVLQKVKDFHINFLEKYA
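Recombinant GPT2 (10ng/uL) with 250uM a-KG and 2mM L-alanine, 30 min at room temperature, in HEPES pH 7.5 buffer. Pyruvate detected by pyruvate oxidase/HRP/Amplex Red fluorescence after 30 min in the dark; AOA (50uM) as positive control.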
Luciferase inh: Photinus pyralis luciferase inhibition; Potency, µM (series often up to 115 µM), most hits filed as inhibitors; 76,000 tested, 2.5% active; purified P. pyralis luciferase, luminescence, biochemical; also: nearly all actives have a fitted effect of over 65% in size
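Purified 10nM P. pyralis luciferase with 10uM D-luciferin and 10uM ATP in 50mM Tris acetate pH 7.5, 10mM Mg acetate, 0.01% Tween-20, 0.05% BSA. qHTS titration; luminescence read by CCD imager.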
hNpr1 antagonist: blocks ANP-stimulated signaling of human Npr1 receptor; P16066; 76,000 tested, 1.6% active; AID 1347048; HEK293 hNpr1 GloSensor cGMP, ANP-stimulated luminescence; Potency, µM (series often up to 46.3 µM), usual class: inhibitors; calls by dose curve; also: nearly all actives have a fitted effect of over 60% in size
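Compound pre-incubated 30 min at room temperature on GloSensor-loaded HEK293 cells stably carrying hNpr1 and the pGS-40F cGMP biosensor. Stimulation uses hNppA at 0.1 nM final; luminescence is taken at baseline and 20 min post-agonist.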
Large screens that a line does not name were inactive; ! = a repeat was not active. Unless noted, calls follow the shape of the dose curve; as a rule, active = well fitted curve in the direction sought with a large enough effect; inconclusive = small, poorly fitted or top-dose-only effect, or another doubt; inactive = no such curve, though single readings can be large; an effect the other way counts as inactive or inconclusive.

CC(Oc1cccc(Cl)c1)C(=O)N1CCN(c2cc(-c3cccs3)[nH]n2)CC1 (stereo not drawn)	HEK cytotox 35µM, 3T3 cytotox inconclusive, hNpr1 antagonist inconclusive
O=C(NCc1ccccn1)C1CCN(C(=O)c2ncn3c2COC(c2ccc(F)cc2)C3)CC1 (stereo not drawn)	Luciferase inh 35µM
Cc1cc(C(=O)N2CCCCCCNC(=O)CC2)nn1C	none
O=C(NCC1Cn2cccc2C(=O)N1Cc1cccnc1)c1n[nH]c(=O)c2ccccc12 (stereo not drawn)	3T3 cytotox 39.8µM
COc1ccc(-c2cc(CC3(NC4CCN(C(C)=O)CC4)COC3)no2)cc1	HEK cytotox inconclusive
COc1ccc(NC(=O)C2(C)CCCc3cnc(Nc4cccnc4)nc32)cc1 (stereo not drawn)	3T3 cytotox 35.5µM
O=C1N(Cc2cccnc2)C(=O)C2(CCN(Cc3cc(F)ccc3F)CC2)N1CCc1ccccc1	HEK cytotox 39.8µM, 3T3 cytotox inconclusive
Cc1ccc(Nc2ccnc(N3CCCC(C(=O)NCC4CCCCCC4)C3)n2)cc1 (stereo not drawn)	HEK cytotox 28.2µM, 3T3 cytotox inconclusive (no result: Luciferase inh, hNpr1 antagonist)
Oc1ccccc1CN1CCC[C@H]1c1nc(-c2ccc(N3CCOCC3)nc2)no1	HEK cytotox inconclusive, 3T3 cytotox inconclusive, Luciferase inh inconclusive
Cc1nn(-c2ccc(F)cc2)c(Oc2cccc(F)c2)c1CCC(=O)N1CCSCC1	HEK cytotox 35.5µM, 3T3 cytotox inconclusive
COc1ccccc1-c1cccc(CN2CCCC(C(=O)N3CCC(c4ccccc4)CC3)C2)c1 (stereo not drawn)	HEK cytotox 39.8µM, 3T3 cytotox inconclusive (no result: Luciferase inh, hNpr1 antagonist)
CCC(CC)n1c(=O)n(Cc2cc(C(C)C)no2)c2cc(C(=O)O)cnc21	3T3 cytotox 79.4µM
CCN1CCCCC12Cc1ccccc1CN(C(C)=O)C2 (stereo not drawn)	none (no result: Luciferase inh, hNpr1 antagonist)
c1ccc(CN2CCNc3cc(-c4ccncc4)ncc3C2)cc1	HEK cytotox inconclusive, GPT2 inh inconclusive, Luciferase inh inconclusive
O=C1CCN(S(=O)(=O)c2ccccc2)CCCC(C(=O)NCCc2ccccn2)CCN1 (stereo not drawn)	none
CC(C)c1noc(-c2cccn3c(CNC(=O)C4CCC4)nnc23)n1	none
COc1ccccc1CNC[C@H]1Cn2cc(-c3ccc(C)cc3)nc2CO1	HEK cytotox 100µM, 3T3 cytotox 100µM, Luciferase inh inconclusive
CNC(=O)c1cc(-c2cnn(C)c2C)cc2c1OCCN2Cc1cccnc1	3T3 cytotox 44.7µM
COc1ccc(CN2CCC3(C2)C(=NC2CCCCC2)NC(=O)N3c2cccnc2)cc1 (stereo not drawn)	3T3 cytotox 32µM (no result: Luciferase inh, hNpr1 antagonist)
NC(=O)c1cccc(-c2cc(-c3ccncc3)c3cncn3c2)c1	HEK cytotox inconclusive, 3T3 cytotox 35.5µM
O=C(NCc1cccc(Cl)c1)c1cc(-c2cccs2)c2cccn2n1	HEK cytotox 28µM, 3T3 cytotox inconclusive, GPT2 inh inconclusive (no result: Luciferase inh, hNpr1 antagonist)
O=c1[nH]c(C2CCCN(Cc3cccc(-c4ccsc4)c3)C2)nc2ccc(F)cc12 (stereo not drawn)	HEK cytotox 22.4µM, 3T3 cytotox 28.2µM!
CNC(=O)c1cc(-c2ccccc2C(F)(F)F)nc2c1cnn2C	3T3 cytotox inconclusive (no result: GPT2 inh, Luciferase inh, hNpr1 antagonist)
O=C(c1ccc(CNc2nccc(-c3cccnc3)n2)cc1)N1CCCCC1	HEK cytotox 39.8µM, 3T3 cytotox 50.1µM
CC1CCCN(c2ncnc3c2CN(C2CCNCC2)C(=O)CN3C)C1 (stereo not drawn)	none (no result: Luciferase inh, hNpr1 antagonist)
COc1ccc(NC(=O)C[C@@H]2C[C@@H](C(C)C)[C@H](CC#N)C=C2C)cn1	HEK cytotox 89.1µM, 3T3 cytotox 79.4µM
CC(=O)OC/C(=C/C(=O)O)CC[C@@H]1C(C)=CC(=O)[C@@H]2C(C)(C)CCC[C@@]12C	none (no result: HEK cytotox, 3T3 cytotox, Luciferase inh, hNpr1 antagonist)
Cc1cc(=O)n(CC(=O)N2CCCC(C)(Cc3ccc4c(c3)OCO4)C2)nc1C (stereo not drawn)	HEK cytotox inconclusive
CCC(CC)C(=O)NC[C@H]1O[C@@H](CC(=O)N2CCN(c3ccccn3)CC2)[C@H](O)[C@@H]1O	none
O=C(NC1CCCN(c2cc(-c3ccccc3)[nH]n2)C1)c1cccc(Br)c1 (stereo not drawn)	HEK cytotox inconclusive, 3T3 cytotox inconclusive
CCn1nc(C)c(-c2cc(C(=O)NCCc3noc(COC)n3)no2)c1C	HEK cytotox inconclusive, 3T3 cytotox inconclusive
CC(=O)N1CCC(N[C@@H]2C[C@H](Cn3cc(C4CC4)nn3)[C@@H](O)[C@H]2O)CC1	none
COc1ccccc1-c1cc(C(=O)NCc2ccc(Cl)cc2)nn2cnnc12	HEK cytotox inconclusive, 3T3 cytotox inconclusive (no result: Luciferase inh, hNpr1 antagonist)
Cc1ccccc1C(=O)N1CCCN(c2nc3ncccc3o2)CC1	none
O=C1Nc2ccc(-c3ccccc3F)cc2C(=O)N2CCN(C(=O)C3CCNCC3)C[C@H]12	none
Cc1cccc(S(=O)(=O)N2CCCN(C)c3ccccc32)c1	HEK cytotox inconclusive, 3T3 cytotox inconclusive
FC(F)(F)c1ccc(-c2noc([C@@H]3Cc4nc[nH]c4CN3CC3CCCCC3)n2)cc1	HEK cytotox 31.6µM, 3T3 cytotox 28.2µM, GPT2 inh inconclusive
O=[S+]([O-])(NC1CCN(c2ccnc3ccnn23)CC1)c1cccc(C(F)(F)F)c1	HEK cytotox 44.7µM, 3T3 cytotox inconclusive (no result: Luciferase inh, hNpr1 antagonist)
CCn1cc(-c2ccc(C)cc2)cc1C(=O)NC(C)c1ccccn1 (stereo not drawn)	HEK cytotox 40µM, 3T3 cytotox inconclusive
Cn1ncc2c(C(=O)NCc3ccncc3)cc(-c3ccc(F)cc3)nc21	HEK cytotox inconclusive, 3T3 cytotox inconclusive (no result: Luciferase inh, hNpr1 antagonist)
COc1ccc(-c2ccc(C(=O)NCc3ccccc3)cc2)nn1	none (no result: GPT2 inh, Luciferase inh, hNpr1 antagonist)
Cc1ccc2nc(C3CCCN(Cc4cccc(-c5ccc(F)cc5F)c4)C3)[nH]c(=O)c2c1 (stereo not drawn)	HEK cytotox inconclusive, 3T3 cytotox inconclusive
CCNC(=O)N1CCCC(Cc2noc(-c3ccccc3)n2)C1 (stereo not drawn)	HEK cytotox 31.6µM, GPT2 inh inconclusive, Luciferase inh inconclusive
CC(C)CNc1ccc2c(n1)C(C)(C(=O)NC1CC1)CN(Cc1ccccc1)C2 (stereo not drawn)	HEK cytotox 63.1µM, 3T3 cytotox inconclusive
COc1cccc(-c2cc3c(=O)n(CCNC(=O)c4cc(C)cc(C)c4)ccn3n2)c1	Luciferase inh inconclusive
O=C1COc2ccc(-c3ccccc3)nc2CN1Cc1ccc(F)cc1	HEK cytotox inconclusive, 3T3 cytotox inconclusive
O=C(NCc1cccc(F)c1)C1CCN(C(=O)c2ncn3c2COC(c2ccc(F)cc2)C3)CC1 (stereo not drawn)	Luciferase inh 32µM
CCS(=O)(=O)N1CCC2(CC1)CN(c1cccc(F)c1)C2c1ccccc1 (stereo not drawn)	HEK cytotox inconclusive, 3T3 cytotox inconclusive (no result: Luciferase inh, hNpr1 antagonist)
Cc1nc(CN2Cc3nc(N(C)c4ccccc4)ccc3OCC2=O)cs1	HEK cytotox inconclusive, 3T3 cytotox inconclusive, hNpr1 antagonist inconclusive
COc1ccc(CC(=O)N2CCCN(c3cc(-c4ccc(Cl)cc4)[nH]n3)CC2)cc1	HEK cytotox 39.8µM, 3T3 cytotox inconclusive, GPT2 inh inconclusive, hNpr1 antagonist inconclusive
O=C(Cc1c[nH]c2ccccc12)NC1CCCc2c1[nH]c1ccc(F)cc21 (stereo not drawn)	HEK cytotox 35µM, 3T3 cytotox 32µM
